Screening data from PubChem BioAssay.
NPSR antagonist: antagonists of human neuropeptide S receptor cAMP signaling; Q6W5P4; 1% of 220,000 active; AID 1461; Potency, µM (highest dose often 38.3 µM), actives largely listed as inhibitors; CHO-NPSR cells, cAMP TR-FRET, antagonist mode; note: nearly all actives have a fitted effect of over 50% in size
ALDH1A1 inh: blocks purified human ALDH1A1 activity | 7.3% of 220,000 active | Purified ALDH1A1, NADH fluorescence, propionaldehyde substrate | P00352 | Potency, µM (highest dose often 75.3 µM), actives largely listed as inhibitors | AID 1030; active = well fitted inhibition curve with a large enough effect, not every such curve was filed as active; inconclusive = small, poorly fitted or top-dose-only effect, or another doubt; inactive = no such curve, though single readings can be large or run the other way
Target sequence (P00352 whole entry, looked up): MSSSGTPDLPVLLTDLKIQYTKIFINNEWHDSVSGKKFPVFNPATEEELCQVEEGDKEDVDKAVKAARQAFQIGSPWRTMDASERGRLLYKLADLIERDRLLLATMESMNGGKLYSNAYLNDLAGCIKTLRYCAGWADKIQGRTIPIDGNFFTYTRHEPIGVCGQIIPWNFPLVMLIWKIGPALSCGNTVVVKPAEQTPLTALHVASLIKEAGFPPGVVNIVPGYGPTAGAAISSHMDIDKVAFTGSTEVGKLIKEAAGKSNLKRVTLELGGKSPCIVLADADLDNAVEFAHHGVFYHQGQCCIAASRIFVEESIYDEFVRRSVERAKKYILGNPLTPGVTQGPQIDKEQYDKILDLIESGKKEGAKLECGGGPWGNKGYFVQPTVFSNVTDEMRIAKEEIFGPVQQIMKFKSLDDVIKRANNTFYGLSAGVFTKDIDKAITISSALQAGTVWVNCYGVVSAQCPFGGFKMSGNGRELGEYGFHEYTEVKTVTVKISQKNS
Sfp PPTase inh: inhibitors of Bacillus subtilis Sfp phosphopantetheinyl transferase; Q9F4F7; Biochemical Sfp PPTase activity, qHTS; Potency, µM, actives largely listed as inhibitors; 3.5% of 310,000 active;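 note: the enzyme is Sfp with the accession as filed and its product quenches rhodamine fluorescence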
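Reaction rates are the 30-min fluorescence difference (ex 525, em 598 nm) in wells containing 15 nM Sfp, 5 uM rhodamine-CoA and 12.5 uM BHQ-2-YbbR at pH 7.6 with 10 mM MgCl2.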
KDM4E inh: blocks human JMJD2E demethylase activity | B2RXH2 | Potency, µM (series often up to 57.1 µM), actives largely listed as inhibitors | 1.6% of 230,000 active | AID 2147 | JMJD2E catalytic domain, FDH-coupled NADH fluorescence (FDH is formaldehyde dehydrogenase); note: nearly all actives have a fitted effect of over 50% in size
FBPA coupling cs: counter-screen for Giardia aldolase inhibitors: coupling enzyme system; coupling enzyme system counterscreen, AmpLite Red fluorescence; activity change, negative = inhibition, % at 58.2 µM, hits read low; 0.67% of 290,000 active; in the data active = activity change below about -30%
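Compounds tested against the coupling enzymes alone at 57.5 uM final; readout was AmpLite Red fluorescence (525/598 nm) after 20 min at RT.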
GoLoco inh red: blocks human Gai1 binding to RGS12 GoLoco peptide, red readout. P63096. Gai1:RGS12 GoLoco peptide FP, rhodamine, 10 min. Potency, µM (doses to about 61.6 µM), hits mostly inhibitors. 0.44% of 230,000 active. AID 880; active = well fitted inhibition curve with a large enough effect, not every such curve was filed as active; inactive = no such curve, though single readings can be large or run the other way; note: nearly all actives have a fitted effect of over 30% in size
A number is an active result; [ ] = remark or other dose. Compounds with a hit are over-represented: about 8.5% of the library has one in this group of screens. Unless noted, calls come from the whole dose curve; as a rule, active = well fitted curve in the direction sought with a large enough effect; inconclusive = small, poorly fitted or top-dose-only effect, or another doubt; inactive = no such curve, though single readings can be large; an effect the other way counts as inactive or inconclusive.

What do the screens show for `Cc1ccc(NC(=S)Nn2cnnc2)cc1`?
NPSR antagonist: inactive; ALDH1A1 inh: 3.5µM; Sfp PPTase inh: 8.9µM; KDM4E inh: inactive; FBPA coupling cs: inactive; GoLoco inh red: inactive

How did CC(=O)c1cc(C(C)=O)c(C)nc1C do in these assays?
NPSR antagonist: inactive; ALDH1A1 inh: inactive; Sfp PPTase inh: inactive; KDM4E inh: inactive; FBPA coupling cs: inactive; GoLoco inh red: inactive

Results for CCOc1ccc(S(=O)(=O)N2CCC(C(=O)NC3CC3)CC2)cc1C ?
Sfp PPTase inh: inactive; FBPA coupling cs: inactive

What do the screens show for `CC(Oc1ccc(F)cc1)C(=O)/C=C\N(C)C` (stereo not drawn)?
NPSR antagonist: inactive; ALDH1A1 inh: inactive; Sfp PPTase inh: inactive; KDM4E inh: inactive; FBPA coupling cs: inactive; GoLoco inh red: inactive

Results for CCOC(=O)N1CCN(C(=O)c2ccccc2CCc2ccccc2)CC1 ?
NPSR antagonist: inactive; ALDH1A1 inh: 6.3µM; Sfp PPTase inh: inactive; KDM4E inh: inactive; FBPA coupling cs: inactive; GoLoco inh red: inactive

How did CCOC(=O)C1=C(N)OC(C)=C(C#N)C1c1ccco1 (stereo not drawn) do in these assays?
NPSR antagonist: inactive; ALDH1A1 inh: inactive; Sfp PPTase inh: inactive; KDM4E inh: inactive; FBPA coupling cs: inactive; GoLoco inh red: inactive

What do the screens show for `CCN1C(C)=C(C(=O)OC)C(c2ccccc2)N2C(=O)[C@](O)(C(=O)OC)C(c3ccccc3)C(C(C)=O)=C12` (stereo partly drawn)?
ALDH1A1 inh: inactive[13.5 µM]; Sfp PPTase inh: inactive; FBPA coupling cs: inactive

What do the screens show for `O=C(NCc1ccccc1)C(=O)NCC(c1ccco1)N1CCN(c2ccccc2F)CC1` (stereo not drawn)?
NPSR antagonist: inactive; ALDH1A1 inh: inconclusive; Sfp PPTase inh: inactive; KDM4E inh: inactive; FBPA coupling cs: inactive; GoLoco inh red: inactive

Results for CCN1C(=O)CC(N2CCC(C(=O)N3CCOCC3)CC2)C1=O (stereo not drawn) ?
NPSR antagonist: inactive; ALDH1A1 inh: inactive; Sfp PPTase inh: inactive; KDM4E inh: inactive; FBPA coupling cs: inactive; GoLoco inh red: inactive

Results for Cc1ccccc1C(=O)NNC(=O)CSc1nc2ccccc2c(=O)[nH]1 ?
NPSR antagonist: inactive; Sfp PPTase inh: inactive; KDM4E inh: inactive; FBPA coupling cs: inactive; GoLoco inh red: inactive

What do the screens show for `COc1ccc(C(=O)/C=C/C(=O)N(CC(=O)NC2CCCCC2)CC2CCCO2)c(O)c1` (stereo not drawn)?
NPSR antagonist: inconclusive; ALDH1A1 inh: inconclusive; Sfp PPTase inh: 3.2µM; KDM4E inh: inconclusive; FBPA coupling cs: inactive; GoLoco inh red: inactive

Results for CCCCN(CC)CCNC(=O)CCC(=O)Nc1ccc2nc(N3CCN(C)CC3)cc(C)c2c1 ?
NPSR antagonist: inactive; ALDH1A1 inh: inconclusive; Sfp PPTase inh: inactive; KDM4E inh: inconclusive; FBPA coupling cs: -34; GoLoco inh red: inactive

Results for O=c1c2ccccc2c(C=NCCCN2CCOCC2)c(O)n1Cc1ccccc1 ?
NPSR antagonist: inconclusive; ALDH1A1 inh: 14µM; Sfp PPTase inh: inactive; KDM4E inh: inactive; FBPA coupling cs: inactive; GoLoco inh red: inactive

Results for Cc1cc(C)cc(OC2CCCCC2NS(=O)(=O)c2ccccc2)c1 (stereo not drawn) ?
NPSR antagonist: inactive; ALDH1A1 inh: 13µM; Sfp PPTase inh: inactive; KDM4E inh: inactive; FBPA coupling cs: inactive; GoLoco inh red: inactive

What do the screens show for `O=[N+]([O-])c1ccc(-c2nc(-c3ccc(F)cc3)c(-c3ccncc3)[nH]2)cc1`?
NPSR antagonist: 7.9µM; ALDH1A1 inh: inconclusive; Sfp PPTase inh: inactive; KDM4E inh: inactive; FBPA coupling cs: inactive; GoLoco inh red: inactive

How did COc1ccc(CCNC(=O)c2ccc3c(c2)NC(=O)C(CSCc2cc(C)ccc2C)N3)cc1OC (stereo not drawn) do in these assays?
Sfp PPTase inh: 45µM; FBPA coupling cs: inactive

Results for CCCCCCNC(=O)N[C@@H](C(=O)NCCC[C@H]1CN2C(=NC[C@@H]2Cc2ccccc2)N1CCc1cccc(OC)c1)C(C)C ?
NPSR antagonist: inactive; Sfp PPTase inh: 3.5µM; KDM4E inh: inconclusive; FBPA coupling cs: inactive; GoLoco inh red: 14µM

Results for O=C(COc1ccccc1)NNc1c2ccccc2nc2ccccc12 ?
NPSR antagonist: 10µM; ALDH1A1 inh: inconclusive; Sfp PPTase inh: inactive; KDM4E inh: inactive; FBPA coupling cs: inactive; GoLoco inh red: inactive

How did CC1(C)CC(=O)C2=C(C1)OC(N)=C(C#N)C2C1CC=CCC1 (stereo not drawn) do in these assays?
NPSR antagonist: inactive; ALDH1A1 inh: 7.94µM; Sfp PPTase inh: inactive; KDM4E inh: inactive; FBPA coupling cs: inactive; GoLoco inh red: inactive
